In PubChem BioAssay AID504452 (The Scripps Research Institute Molecular Screening Center, 2011):
Calls of active or inactive are those of the source. Cut-off read from the data, not from the text of the source: active = activation above about 85%; inactive = the rest.

Biological target: Peroxisome proliferator-activated receptor gamma (Homo sapiens) (UniProt P37231)
Assay: PPARg partial agonist activation, primary screen, cell-based, luciferase reporter, luminescence (AID 504452);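 note: Cos-1 cells carrying PPARgamma and a response element luciferase reporter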
Details: at 5 µM, stronger effect = higher value; activation (% of full agonist control): measured here: relative to full agonist control

Chain of Peroxisome proliferator-activated receptor gamma (Homo sapiens) (P37231 whole entry, looked up): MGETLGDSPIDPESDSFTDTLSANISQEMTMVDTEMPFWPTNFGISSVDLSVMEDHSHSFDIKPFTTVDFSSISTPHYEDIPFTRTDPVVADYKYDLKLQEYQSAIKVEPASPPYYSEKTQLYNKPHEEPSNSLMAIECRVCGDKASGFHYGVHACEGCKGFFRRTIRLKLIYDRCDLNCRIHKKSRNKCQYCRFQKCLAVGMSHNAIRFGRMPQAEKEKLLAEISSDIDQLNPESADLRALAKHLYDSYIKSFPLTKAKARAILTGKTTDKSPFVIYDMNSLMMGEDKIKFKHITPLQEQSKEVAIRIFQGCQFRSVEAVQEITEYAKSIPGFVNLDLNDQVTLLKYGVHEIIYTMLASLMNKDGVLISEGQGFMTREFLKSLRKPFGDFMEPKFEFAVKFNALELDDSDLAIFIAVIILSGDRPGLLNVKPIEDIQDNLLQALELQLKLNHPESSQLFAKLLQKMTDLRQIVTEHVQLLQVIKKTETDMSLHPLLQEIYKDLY

Cn1nc(-c2ccccc2)c(CO)c1Oc1cccc(C(F)(F)F)c1
activation (% of full agonist control): 30.3% | activation (% of partial agonist control): 67% (inactive)

O=C(Nc1c(C(=O)Nc2ccc3c(c2)OCCO3)cnn1-c1ccccc1Cl)c1ccco1
activation (% of full agonist control): 47.5% | activation (% of partial agonist control): 105% (active)

O=C(NCc1ccccc1F)C(=O)NCC1CCCN1S(=O)(=O)c1ccccc1 (centres undefined)
activation (% of full agonist control): 16.1% | activation (% of partial agonist control): 35.6% (inactive)

Cc1ccc(S(C)=O)cc1-n1c(=O)n(Cc2ccccc2)c(=O)c2[nH]cnc21 (centres undefined)
activation (% of full agonist control): 12.8% | activation (% of partial agonist control): 28.4% (inactive)

CCn1cc(C(=O)N2CCN(c3ccc(OC)cc3)CC2)c2cc(OC)c(OC)cc2c1=O
activation (% of full agonist control): 27.6% | activation (% of partial agonist control): 61% (inactive)

Cc1ccc(C(=O)N2NC(c3ccccc3F)C3C(=O)N(c4cccc(C)c4)C(=O)C32)cc1 (centres undefined)
activation (% of full agonist control): 33.4% | activation (% of partial agonist control): 73.8% (inactive)

O=C(Cn1c(=O)c(=O)n(Cc2ccccc2)c2ccc(Cl)cc21)Nc1cc(F)ccc1F
activation (% of full agonist control): 28.4% | activation (% of partial agonist control): 62.9% (inactive)

COc1cc(C2/C(=C(/O)c3ccccc3)C(=O)C(=O)N2c2ccccn2)ccc1O (centres undefined)
activation (% of full agonist control): 26% | activation (% of partial agonist control): 57.6% (inactive)

CC(=O)c1cccc(NC(=O)CSc2nc(=O)n(CCN3CCOCC3)c3c2CCCC3)c1
activation (% of full agonist control): 36.2% | activation (% of partial agonist control): 80.2% (inactive)

O=C(CSc1nc(=O)n(CCCN2CCOCC2)c2c1CCC2)Nc1cccc(F)c1
activation (% of full agonist control): 40.3% | activation (% of partial agonist control): 89.3% (active)

COc1ccc(N2C(=O)C(CN3CCN(C)CC3)C2c2ccccc2)cc1 (centres undefined)
activation (% of full agonist control): 31.9% | activation (% of partial agonist control): 70.6% (inactive)

O=C(CSc1nc(=O)n(CCN2CCOCC2)c2c1CCCC2)Nc1cccc([N+](=O)[O-])c1
activation (% of full agonist control): 47.7% | activation (% of partial agonist control): 106% (active)

Cc1cc(C(=O)CN2C(=O)C(=O)N(Cc3ccccc3)C2=O)c(C)n1-c1ccc2c(c1)OCCO2
activation (% of full agonist control): 40.4% | activation (% of partial agonist control): 89.5% (active)

CC(=O)c1ccc(N2CCN(C(=O)C3CCCN(S(=O)(=O)c4cnc[nH]4)C3)CC2)cc1 (centres undefined)
activation (% of full agonist control): 25.1% | activation (% of partial agonist control): 55.5% (inactive)

Cn1cc(CNCc2cn[nH]c2-c2ccc(F)cc2)c(-c2ccc3c(c2)OCCO3)n1
activation (% of full agonist control): 29.7% | activation (% of partial agonist control): 65.8% (inactive)

S=C(NCCc1ccccc1)N1CCn2cccc2C1c1ccncc1 (centres undefined)
activation (% of full agonist control): 44.2% | activation (% of partial agonist control): 97.9% (active)

CCOc1cc(N2CCOCC2)c(OCC)cc1NC(=O)c1ccc2ccccc2n1
activation (% of full agonist control): 46.5% | activation (% of partial agonist control): 103% (active)

O=c1c2cn(Cc3ccc(F)cc3)c3ccccc3c-2nn1Cc1ccc(F)cc1
activation (% of full agonist control): 40.3% | activation (% of partial agonist control): 89.3% (active)

O=C(c1cc(-c2ccco2)nc2ccccc12)N1CCCC(C(F)(F)F)C1 (centres undefined)
activation (% of full agonist control): 27.6% | activation (% of partial agonist control): 61% (inactive)

CC(Oc1cccc(Cl)c1)C(=O)Nc1ccc(N2CCOCC2)cc1N1CCOCC1 (centres undefined)
activation (% of full agonist control): 33.2% | activation (% of partial agonist control): 73.5% (inactive)

O=C1CC(NS(=O)(=O)c2ccc3ccccc3c2)CN1c1ccccc1 (centres undefined)
activation (% of full agonist control): 31.7% | activation (% of partial agonist control): 70.2% (inactive)

O=C(Nc1ccccc1Cl)C(=O)c1cn(CC(=O)N2CCOCC2)c2ccccc12
activation (% of full agonist control): 50.5% | activation (% of partial agonist control): 112% (active)

Cc1cccn2c(=O)c(/C=C(\C#N)C(=O)NC3CCS(=O)(=O)C3)c(Oc3ccc(F)cc3)nc12 (centres undefined)
activation (% of full agonist control): 34.6% | activation (% of partial agonist control): 76.7% (inactive)

O=C(c1cc2n(n1)C(C(F)(F)F)CC(c1ccco1)N2)N1CCc2ccccc2C1 (centres undefined)
activation (% of full agonist control): 37.2% | activation (% of partial agonist control): 82.3% (inactive)

O=C(c1nc2ccccn2c1CN1CCCC(O)C1)N1CCN(C2CCCCC2)CC1 (centres undefined)
activation (% of full agonist control): 46.4% | activation (% of partial agonist control): 103% (active)

CC(Oc1ccc2c(c1)oc(=O)c1ccccc12)C(=O)NC(Cc1c[nH]c2ccc(O)cc12)C(=O)O (centres undefined)
activation (% of full agonist control): 49.2% | activation (% of partial agonist control): 109% (active)

O=C(NC(Cc1ccccc1)C(=O)O)/C(=C/c1ccc([N+](=O)[O-])cc1)NC(=O)c1ccco1 (centres undefined)
activation (% of full agonist control): 35.3% | activation (% of partial agonist control): 78.1% (inactive)

N#Cc1ccc(C(=O)Nc2cc(-c3ccc(F)cc3)nn2-c2ccccc2)cc1
activation (% of full agonist control): 27.4% | activation (% of partial agonist control): 60.6% (inactive)

OCCC1CN(Cc2cccn2-c2cccnc2)CCN1Cc1ccc(F)cc1 (centres undefined)
activation (% of full agonist control): 29.8% | activation (% of partial agonist control): 66% (inactive)

Cc1ccc2nc(N3C(=O)C(O)=C(C(=O)c4ccco4)C3c3ccc(O)cc3)sc2c1 (centres undefined)
activation (% of full agonist control): 40.9% | activation (% of partial agonist control): 90.5% (active)

COc1ccccc1N1C(=O)C2C(c3ccccc3F)NN(C(=O)c3ccc(C)cc3)C2C1=O (centres undefined)
activation (% of full agonist control): 26.8% | activation (% of partial agonist control): 59.4% (inactive)

Cc1ccc(C(=O)NCc2cccc(C(F)(F)F)c2)cc1S(=O)(=O)N1CCCCC1
activation (% of full agonist control): 25.6% | activation (% of partial agonist control): 56.7% (inactive)

Cc1ccc(-n2ncc3c(=O)[nH]c(SCC(=O)N4CCCc5ccccc54)nc32)cc1
activation (% of full agonist control): 36.4% | activation (% of partial agonist control): 80.5% (inactive)

COc1cc(CN2CCCC(N3CCN(c4ccc(F)cc4)CC3)C2)ccc1F (centres undefined)
activation (% of full agonist control): 31.2% | activation (% of partial agonist control): 69% (inactive)

NC(=O)C1CCCN(Cc2c(C(=O)N3CCc4ccccc4C3)nc3ccc(Cl)cn23)C1 (centres undefined)
activation (% of full agonist control): 30.2% | activation (% of partial agonist control): 66.9% (inactive)

O=C(Cn1nc(Cc2ccncc2)c2ccccc2c1=O)N1CCN(C(=O)c2ccco2)CC1
activation (% of full agonist control): 36.2% | activation (% of partial agonist control): 80.2% (inactive)

O=C(c1ccc(F)cc1)c1cn(Cc2ccc(F)cc2)c2cc3c(cc2c1=O)OCCO3
activation (% of full agonist control): 37.8% | activation (% of partial agonist control): 83.8% (inactive)
